ANO1 activ: TMEM16A chloride channel activators or potentiators, primary screen, cell-based, HTS. B-score at 10 µM. HEK293 TMEM16A/YFP-H148Q/I152L, iodide quench fluorescence; active compounds read low. 0.3% of 340,000 active;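 active = fluorescence-ratio B-score plate-corrected deviation score at least 3 library SD below zero, with starting fluorescence score within 5 deviations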;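 note: channel opened by trigger with iodide after compound preincubation; score built on the fluorescence ratio of max minus min over baseline; more negative score means more quench and so TMEM16A activation or potentiation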
Target sequence (Q8BHY3 whole entry, looked up): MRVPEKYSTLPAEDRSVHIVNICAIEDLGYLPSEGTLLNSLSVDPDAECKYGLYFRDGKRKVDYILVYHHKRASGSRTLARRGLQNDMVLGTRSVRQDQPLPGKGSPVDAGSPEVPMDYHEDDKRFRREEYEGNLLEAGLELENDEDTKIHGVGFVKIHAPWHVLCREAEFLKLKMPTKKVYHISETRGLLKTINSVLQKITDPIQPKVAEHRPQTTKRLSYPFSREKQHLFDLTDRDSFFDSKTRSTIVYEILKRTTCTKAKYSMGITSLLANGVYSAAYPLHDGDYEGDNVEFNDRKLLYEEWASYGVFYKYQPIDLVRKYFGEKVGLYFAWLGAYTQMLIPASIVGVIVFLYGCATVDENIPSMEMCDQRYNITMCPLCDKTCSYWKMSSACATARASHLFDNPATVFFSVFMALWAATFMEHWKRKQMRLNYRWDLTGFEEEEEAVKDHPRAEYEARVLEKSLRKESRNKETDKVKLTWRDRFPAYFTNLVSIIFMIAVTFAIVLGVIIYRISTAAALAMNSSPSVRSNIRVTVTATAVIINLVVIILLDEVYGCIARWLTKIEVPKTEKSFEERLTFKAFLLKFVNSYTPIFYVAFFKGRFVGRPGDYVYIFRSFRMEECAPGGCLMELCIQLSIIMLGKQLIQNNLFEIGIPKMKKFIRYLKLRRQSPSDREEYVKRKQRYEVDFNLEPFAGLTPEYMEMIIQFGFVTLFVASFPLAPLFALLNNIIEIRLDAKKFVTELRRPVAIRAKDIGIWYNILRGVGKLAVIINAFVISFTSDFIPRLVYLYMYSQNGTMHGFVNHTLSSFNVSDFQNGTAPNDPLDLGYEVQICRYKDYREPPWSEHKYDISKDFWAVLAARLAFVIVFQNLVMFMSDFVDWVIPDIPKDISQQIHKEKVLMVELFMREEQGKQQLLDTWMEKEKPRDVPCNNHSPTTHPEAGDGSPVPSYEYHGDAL
KCNK9 block: KCNK9 potassium channel inhibitors, primary screen, HEK293 cells, thallium flux | AID 488922, 2010 | FluxOR thallium flux fluorescence; active compounds read low | B-score at 10 µM | Potassium channel subfamily K member 9 (Homo sapiens), Q9NPC2 | 1.2% of 310,000 active;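 active = ratio B-score over 3 SD below the library mean, with starting fluorescence within 5 SD of its mean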;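 note: negative B-score means less thallium flux so channel inhibition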
Kir21 block: inhibitors of mouse Kir2.1 inward-rectifier potassium channel; HEK293-Kir2.1, FluxOR thallium flux fluorescence; active compounds read low; B-score at 10 µM; Inward rectifier potassium channel 2 (Mus musculus), P35561; 0.85% of 310,000 active; AID 1672, 2009;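 active = fluorescence ratio B-score at or below minus 3 SD of library scores, with starting-brightness B-score within 2 SD, cut at about -4.2 in these data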;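 note: channel flux triggered by added potassium and thallium sulfate stimulus; B-score of peak minus minimum fluorescence over baseline after thallium stimulus; more negative B-score means stronger Kir2.1 block with less thallium influx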
ANO1 block: TMEM16A chloride channel inhibitors, primary screen, cell-based, HTS; Anoctamin-1 (Mus musculus), Q8BHY3; HEK293 TMEM16A/YFP iodide influx fluorescence, ionomycin; normalized B-score (activity score, 25-100; higher = stronger inhibition) at 10 µM; 1.2% of 310,000 active;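 active = ratio plate-corrected score three or more library SD toward inhibition, starting fluorescence score within five deviations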;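 note: score derived from kinetic fluorescence span divided by baseline fluorescence per well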
KCNK3 inh: human KCNK3 channel inhibitors, primary screen, CHO cells, FluxOR thallium flux, B-score; Potassium channel subfamily K member 3 (Homo sapiens), O14649; FluxOR fluorescence; active compounds read low; B-score at 10 µM; 0.84% of 340,000 active;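 active = B-score under library mean minus 4 SD, starting fluorescence ratio at most library mean plus 5 SD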;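 note: more negative B-score means stronger inhibition of thallium flux through KCNK3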
KCNK9 block conf: KCNK9 potassium channel inhibitors, confirmation, HEK293 cells, thallium flux, duplicate | AID 492992, 2010 | FluxOR thallium flux fluorescence | shares compounds with KCNK9 block | 43% of 4,900 active | inhibition, % at 10 µM;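 active = thallium signal inhibited by more than 5 SD of the compound-free buffer control wells, on both duplicate plates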
Kir21 sel: mouse Kir2.1 channel inhibition, confirmation, selectivity assay for KCNK9 modulator project, cell-based, HEK293, thallium flux | Kir2.1 cells, FluxOR thallium flux fluorescence | shares compounds with KCNK9 block | inhibition, % at 10 µM | AID 492993, 2010 | 4% of 4,900 active;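 active = thallium signal drop more than 5 SD beyond the mean of the no-compound control wells, seen in both duplicate plates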;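 note: signal is fluorescence rise after thallium addition divided by baseline fluorescence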
HEK293 Tl ctr: thallium flux in non-induced HEK293 cells, confirmation, counter-screen for KCNK9 inhibitor project, cell-based, second counter screen, non-induced KCNK9-HEK293; AID 492997, 2010; shares compounds with KCNK9 block; FluxOR thallium flux; 40% of 4,900 active; inhibition, % at 10 µM;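 active = thallium signal drop beyond 5 SD of the untreated control mean, on both duplicate plates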
Each line names hits and unclear results; the compound was inactive in the other large screens (follow-up assays come after a bar, where shown). An excerpt weighted towards active compounds, which were near 3.5% of everything screened.

Cc1cccc(N2CCN(Cc3nc(-c4cccc(Oc5ccccc5)c4)oc3C)CC2)n1	none | KCNK9 block conf inactive | Kir21 sel inactive | HEK293 Tl ctr inactive
COc1cc2ccccc2cc1C(=O)N(CCN(C)C)c1nc2ccc(Br)cc2s1	none
COc1ccc(-c2csc(NC(=O)c3ccc(C(C)(C)C)cc3)c2C(=O)O)cc1	none | KCNK9 block conf inactive | Kir21 sel inactive | HEK293 Tl ctr inactive
COCCn1c(SCc2ccc(F)cc2)nc2ccccc2c1=O	KCNK9 block -15 | KCNK9 block conf 68% | Kir21 sel inactive | HEK293 Tl ctr 38%
COC(=O)[C@H](Cc1ccccc1)NC(=O)Cn1cnc2c(NCc3ccccc3)ncnc21	none (no result: ANO1 activ, KCNK9 block, Kir21 block, ANO1 block)
COc1ccc(CCNC(=O)c2cc(-c3ccccc3)c(N3CCOCC3)s2)c(OC)c1OC	none | KCNK9 block conf inactive | Kir21 sel inactive | HEK293 Tl ctr inactive
CCOC(=O)N1CCc2c(sc3c2c(=O)n(Cc2ccccc2)c(=O)n3Cc2cccc(C)c2)C1	none | KCNK9 block conf inactive | Kir21 sel inactive | HEK293 Tl ctr inactive
COc1ccc(CN2CCN(Cc3cccc(Oc4ccccc4)c3)CC2)c(OC)c1OC	none | KCNK9 block conf inactive | Kir21 sel inactive | HEK293 Tl ctr inactive
CCOC(=O)N1CCC(NC2CCCCCCC2)CC1	none
CCOC(=O)CSc1nc2c(sc(=S)n2-c2ccccc2OC)c(=O)n1Cc1ccco1	KCNK9 block -9.07 | KCNK9 block conf inactive | Kir21 sel inactive | HEK293 Tl ctr 36.5%
C=CCN(C)CC/C=C1\c2ccccc2CSc2ccccc21	none | KCNK9 block conf inactive | Kir21 sel inactive | HEK293 Tl ctr inactive
CCn1cc(C2=NC(CCSC)CO2)c2ccccc21 (configuration not stated)	none | KCNK9 block conf inactive | Kir21 sel inactive | HEK293 Tl ctr inactive
CC(C)NC(=O)c1onc(CSc2ccc(Cl)cc2)c1C(=O)NC(C)C	none | KCNK9 block conf inactive | Kir21 sel inactive | HEK293 Tl ctr inactive
CN(C)S(=O)(=O)N(CC(=O)Nc1ccccc1F)c1ccccc1	none
CCOC(=O)CSc1nc2c(sc(=S)n2-c2ccccc2OC)c(=O)n1-c1ccccc1OC	KCNK9 block -10.2 | KCNK9 block conf inactive | Kir21 sel inactive | HEK293 Tl ctr 31.0%
O=C(NCc1ccccc1)C12CN(Cc3ccccc3)CC1C(c1cccc([N+](=O)[O-])c1)=NO2 (configuration not stated)	none | KCNK9 block conf inactive | Kir21 sel inactive | HEK293 Tl ctr inactive
COc1ccc(-c2ccnc3c(Br)c(C)nn23)cc1	none (no result: KCNK9 block, Kir21 block, ANO1 block)
O=C(c1cc2sccc2n1Cc1ccc(F)cc1)N1CCCc2ccccc21	KCNK9 block -10 | KCNK9 block conf 51% | Kir21 sel inactive | HEK293 Tl ctr 37%
O=C(Nn1c(SCc2ccc(F)cc2)nc2ccsc2c1=O)c1ccccc1	KCNK9 block -11 | KCNK9 block conf 74% | Kir21 sel inactive | HEK293 Tl ctr 46%
Cc1cccc(COCC(Cc2ccccc2)N2CCN(C(=O)c3cccc(C)c3)CCC2=O)c1 (configuration not stated)	none | KCNK9 block conf inactive | Kir21 sel inactive | HEK293 Tl ctr inactive
CC(C)c1onc(C(=O)Nc2sc3c(c2C#N)CCC3)c1[N+](=O)[O-]	none
Cc1ccc(Cl)c(OCCCN(C)Cc2ccccc2)c1	none | KCNK9 block conf inactive | Kir21 sel inactive | HEK293 Tl ctr inactive
CC1CCCN(CCOCCOc2ccc(Br)cc2Cl)C1 (configuration not stated)	none
CSc1ccc(CN(C)C(=O)c2ccc(S(=O)(=O)Nc3c(C)n(C)n(-c4ccccc4)c3=O)cc2)cc1	none (no result: KCNK9 block, Kir21 block, ANO1 block)
O=C(Oc1ccc2[nH]cc(CCN3C(=O)c4ccccc4C3=O)c2c1)c1ccco1	KCNK9 block -11 | KCNK9 block conf 26% | Kir21 sel inactive | HEK293 Tl ctr inactive
CCN1/C(=C/c2sc(-c3ccccc3C)c[n+]2C)Sc2ccccc21	KCNK9 block -13, Kir21 block -7.6, KCNK3 inh -10 (no result: ANO1 block) | KCNK9 block conf 69% | Kir21 sel 64% | HEK293 Tl ctr 28%
O=C(Nc1cc(C(F)(F)F)ccc1N1CCOCC1)C1CCCO1 (configuration not stated)	none (no result: KCNK9 block, Kir21 block, ANO1 block)
O=Cc1ccc(OCCCOc2cccc3cccnc23)cc1	none
O=C(COC(=O)CC1CCCC1)Nc1ccc(Cl)cc1	none (no result: KCNK9 block, Kir21 block, ANO1 block)
COc1ccc(C(O)P(=O)(OCCC(C)C)c2ccc(N(C)C)cc2)cc1 (configuration not stated)	none
N#Cc1cnc(NN)nc1	none
Cc1cccc2nc(-c3ccccc3)nc(N[C@@H](CO)c3ccccc3)c12	KCNK9 block -8.3 | KCNK9 block conf 50% | Kir21 sel inactive | HEK293 Tl ctr 44%
CCCCCCn1nc(C(=O)Nc2nc3c(s2)CCCC3)c2ccccc2c1=O	KCNK9 block -13 | KCNK9 block conf 58% | Kir21 sel inactive | HEK293 Tl ctr inactive
COc1cc(C2=NOC(C(=O)NCc3cccnc3)C2)cc(OC)c1OC (configuration not stated)	KCNK9 block -8.6 | KCNK9 block conf 26% | Kir21 sel inactive | HEK293 Tl ctr inactive
Cc1nn(-c2ccccc2)c(Cl)c1CN(C(=O)CCl)c1ccc(Cl)cc1	none
S=C(NCCc1ccccc1)N/N=C/c1ccccc1Cl	none | KCNK9 block conf inactive | Kir21 sel inactive | HEK293 Tl ctr inactive
O=C(CN1CCc2ccccc21)NCc1ccccc1Cl	none | KCNK9 block conf inactive | Kir21 sel inactive | HEK293 Tl ctr inactive
CCn1c(C)c(C(=O)O)c2cc(OC)c3ccccc3c21	none
CN(CCOc1ccccc1)S(=O)(=O)c1ccc2oc3ccccc3c2c1	none
O=C(O)CC(NC(=O)C1c2ccccc2Oc2ccccc21)c1ccc(OC2CCCC2)cc1 (configuration not stated)	none
COc1ccccc1Nc1nc(-c2cccc(N3C(=O)c4ccccc4C3=O)c2)cs1	none | KCNK9 block conf inactive | Kir21 sel inactive | HEK293 Tl ctr inactive
CN(C)N=Nc1ccc(S(N)(=O)=O)cc1	none
CCCCNC(=O)c1sc(=S)n(-c2ccccc2OC)c1N	none
COc1ccc(N2CC(C(=O)N[C@@H](C)C(=O)NCc3ccccc3OC)CC2=O)cc1 (some centres not stated)	none
Cc1ccc(S(=O)(=O)N2Cc3ccccc3CC2C(=O)NC(C)(C)C)cc1 (configuration not stated)	none
OCC1(Cc2cccc(Cl)c2)CCCN(Cc2sc(N3CCCC3)nc2Cl)C1 (configuration not stated)	none | KCNK9 block conf inactive | Kir21 sel inactive | HEK293 Tl ctr inactive

Assay outcomes from PubChem.
